Assay outcomes (PubChem)
PI4K2A block = qHTS for small molecular inhibitors of PI4K2A; Phosphatidylinositol 4-kinase type 2-alpha (Homo sapiens), Q9BTU6; AID 1346378, 2018; activity change, negative = inhibition, % at 76.9 µM; purified PI4K2A, ADP-Glo luminescence, 1 h; stronger effect = lower value; 420,000 compounds, 0.13% hits; in the data active = activity change below about -50%; inconclusive = mostly about -30% to -49%;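 also: -100% = wells without enzyme as full effect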
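In this quantitative HTS, ADP production by PI4K2A was quantified luminescently after 1 h at ambient temperature; 100 microM adenosine served as plate-quality control.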
TrxR1 substrate = qHTS Assay for Substrates of Mammalian Selenoprotein Thioredoxin Reductase 1 (TrxR1): qHTS; Thioredoxin reductase 1, cytoplasmic (Rattus norvegicus), O89049; Potency, µM (doses to about 114 µM), without a hit: at the highest dose activity change, negative = substrate turnover; 390,000 compounds, 0.01% hits; purified TrxR1 substrate turnover, NADPH consumption readout; also: potency is read from the fitted curve at half-maximal effect; nearly all actives have a fitted effect of over 50% in size
Target sequence (O89049 whole entry, looked up): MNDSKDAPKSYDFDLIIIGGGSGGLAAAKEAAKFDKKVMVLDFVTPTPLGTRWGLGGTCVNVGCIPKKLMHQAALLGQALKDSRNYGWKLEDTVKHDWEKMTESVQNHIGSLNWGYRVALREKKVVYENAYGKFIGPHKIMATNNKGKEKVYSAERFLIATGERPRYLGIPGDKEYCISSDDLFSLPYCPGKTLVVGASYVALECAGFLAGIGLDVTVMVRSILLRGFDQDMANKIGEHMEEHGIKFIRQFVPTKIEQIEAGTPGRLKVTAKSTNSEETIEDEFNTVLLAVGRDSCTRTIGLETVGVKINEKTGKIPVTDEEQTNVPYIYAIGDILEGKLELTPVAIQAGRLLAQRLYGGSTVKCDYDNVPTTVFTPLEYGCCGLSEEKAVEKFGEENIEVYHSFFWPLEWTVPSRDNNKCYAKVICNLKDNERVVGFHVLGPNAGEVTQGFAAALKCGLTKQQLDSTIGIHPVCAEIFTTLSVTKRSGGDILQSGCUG
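Rat TrxR1, dispensed at 90 nM, was prereduced with 400 uM NADPH (final) for 5 min at ~22 deg C, then incubated with compound 15 min before 400 uM selenite. A first-read NADPH fluorescence drop versus no-compound background flagged substrates.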
a7 integrin act = qHTS for Activators of Integrin-Mediated Alleviation for Muscular Dystrophy; alpha7betagal myoblasts, beta-gal FDG fluorescence, 48 h; Potency, µM (highest dose often 38.3 µM), for the others: at the highest dose activation, most hits filed as activators; 350,000 compounds, 0.064% hits;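 also: potency is read from the fitted curve at half-maximal effect; 100% = response of the positive control SU9516; nearly all actives have a fitted effect of over 60% in size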
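alpha7betagal+/- myoblasts (passage 13, 250/well) treated 48 h at 37C with compounds at 1:260 dilution of DMSO stock. Lysed, then beta-galactosidase activity read as FDG fluorescence (ex 480/em 540) after 30 min, with pre-read for autofluorescence.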
LDHA block = qHTS assay for inhibitors of human lactate dehydrogenase | purified LDHA, NADH/diaphorase-resazurin fluorescence; stronger effect = lower value | L-lactate dehydrogenase A chain (Homo sapiens), P00338 | AID 1347041, 2019 | 480,000 compounds, 0.15% hits | activity change, % (values are at about 110 or 230 µM); in the data active = activity change below about -30%; inconclusive = mostly about -25% to -30%;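 also: plate controls were DMSO wells for no effect and wells without enzyme for full effect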
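LDH5 2 nM; NADH 0.06 mM, pyruvate 0.2 mM; 200 mM Tris pH 7.4, EDTA, Tween-20; 5 min RT. Detection: diaphorase 0.133 mg/mL + resazurin 37 µM, fluorescence ex540/em590 at 0 and 20 min; normalized to enzyme-free and DMSO wells.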
GALK inh = qHTS Assay for Inhibitors of Human Galactokinase (GALK); P51570; Purified GALK, Kinase-Glo residual ATP luminescence; Potency, µM (titrated, usually from 57.5 µM), without a hit: at the top dose activity change, negative = inhibition, most hits filed as inhibitors; 270,000 compounds, 0.007% hits; also: potency is read from the fitted curve at half-maximal effect
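The enzyme phosphorylates galactose (100 uM) using ATP (35 uM); inhibition is detected as higher residual ATP, quantified by bioluminescence after 1 h reaction at room temperature, pH 8.0.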
rTrxR1 inhibitor = qHTS Assay for Inhibitors of Mammalian Selenoprotein Thioredoxin Reductase 1 (TrxR1): qHTS; Thioredoxin reductase 1, cytoplasmic (Rattus norvegicus), O89049; recombinant rTrxR1, NADPH fluorescence consumption, selenite substrate; Potency, µM (top dose mostly 114 µM), for the others: at the highest dose activity change, negative = inhibition, most hits filed as inhibitors; 390,000 compounds, 1% hits; AID 588453, 2011; also: potency is read from the fitted curve at half-maximal effect; nearly all actives have a fitted effect of over 65% in size
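Rat TrxR1 (90 nM in the dispensed reagent) was pre-reduced with 400 uM NADPH for 5 min at room temperature, then incubated with compound for 15 min. After 400 uM selenite was added, NADPH fluorescence (Ex 340/Em 450 nm) was followed for 8 min.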
An asterisk follows results filed as active; i = inactive; ? = inconclusive; / = no result shown; ! = repeats disagree; [ ] = dose if it differs, or a comment. Rows were chosen to be rich in hits. Some 1.1% of all compounds tested hit in one or more screens of this group. Unless noted, calls follow the shape of the dose curve; as a rule, active = well fitted curve in the direction sought with a large enough effect; inconclusive = small, poorly fitted or top-dose-only effect, or another doubt; inactive = no such curve, though single readings can be large; an effect the other way counts as inactive or inconclusive. Unless noted, % is scaled to controls: 0 for no effect and ±100 for the full control effect.

SMILES	PI4K2A block	TrxR1 substrate	a7 integrin act	LDHA block	GALK inh	rTrxR1 inhibitor
COC(=O)CSC1=C(C#N)C(=O)NC(c2ccccc2)S1 (stereo unspecified)	-14	-24%	2%	-2	-2%	28µM*
CCCN1C(=O)c2[nH]nc(-c3c(C)cc(C)cc3O)c2C1c1ccc(OC)cc1 (stereo unspecified)	/	/	/	6	/	/
N#C/C(=C\c1ccc(N2CCOCC2)o1)c1ccccc1	-5	-3%	-53%	9	5%	3.5µM*
CCN(C(=O)c1ccco1)c1nc(-c2ccccc2)cs1	/	/	/	-34*	/	/
CC(=O)c1ccc2ccccc2c1OCc1ccccc1C#N	/	/	/	-12	/	/
CC(C)CCC(CCNC(C)c1cccs1)C1CCOC(C)(C)C1 (stereo unspecified)	/	/	/	-3	/	/
O=C(CCS(=O)(=O)c1ccccc1)N(CCCN1CCOCC1)c1nc2c(F)cccc2s1	6	-10%	-53%	0	/	3.2µM*
CCOc1cc(NS(=O)(=O)c2ccccc2)c(OCC)cc1NC(=O)c1ccco1	0	-2%	-15%	14	-2%	71µM*
C=CCN1c2ccc(Br)cc2C(=O)CS1(=O)=O	1	4%	33%	0	/	7.1µM*
Cc1ccc(-c2nc(CS(=O)CC(=O)N3CCN(c4ccccc4)CC3)c(C)o2)cc1 (stereo unspecified)	-1	-1%	-3%	-2	-3%	-9%
COC(=O)C(=Cc1ccccc1[N+](=O)[O-])C(=O)OC	10	3%	-61%	-6	4%	56µM*
Cc1ccc(NC(=O)CN(C)C(=O)Cc2ccc(Cl)c(Cl)c2)cc1	-6	-5%	-3%	-2	-2%	11%
O=C(CSc1ccc(-c2ccco2)nn1)NCCc1ccccc1	2	3%	-12%	1	-2%	18µM*
CN(C)S(=O)(=O)c1cccc(NC(=S)Nc2cccc3cnccc23)c1	?	-5%	-24%	31	-26%	40µM*
CN(C)C(=O)C1CN(C(=O)c2nn(Cc3ccccc3)c(=O)c3ccccc23)c2ccccc2O1 (stereo unspecified)	/	/	/	-3	/	/
COc1cc2c(NC3CCN(C)CC3)nc(N3CCCN(C)CC3)nc2cc1OCCCN1CCOCC1	/	48%	/	4	/	?
N#CC(C(=O)C1c2ccccc2Oc2ccccc21)c1nc2ccccc2[nH]1 (stereo unspecified)	/	/	/	-19	/	/
CC(=O)NC1=C(NC2CCS(=O)(=O)C2)C(=O)c2ccccc2C1=O (stereo unspecified)	-6	-17%	0%	43	-1%	?
Cc1ccc2cc(CN(Cc3ccco3)S(=O)(=O)c3c(C)ccc4nsnc34)c(=O)[nH]c2c1	-2	-4%	-28%	-2	-4%	13µM*
COCCN1CCn2c(nc3cc(NC(=O)c4cccs4)ccc32)C1	0	0%	0%	-1	0%	45µM*
Cc1ccc(S(=O)(=O)N2CCN(CC(O)CN3CCOCC3)CC2)cc1 (stereo unspecified)	-1	-5%	66%	-5	/	17%
COC(=O)c1cnc(NC(=O)C(NC(=O)c2ccccc2Br)C(C)C)s1 (stereo unspecified)	/	/	/	-2	/	/
COc1ccccc1NC(=S)NC(=O)C(C)(C)C	4	1%	11%	2	3%	13µM*
CCOc1ccc2oc(C(=O)OCC(=O)NC(=O)NC)c(C)c2c1	1	19%	7.1µM*	-3	2%	33%
Cc1ccc(C(=O)/C=C/c2ccc3ccccc3c2)o1	/	/	/	12	/	/
SMILES	PI4K2A block	TrxR1 substrate	a7 integrin act	LDHA block	GALK inh	rTrxR1 inhibitor
C=CC(=O)Oc1ccc(N2Cc3ccccc3C2=O)cc1	-4	-2%	-60%	-11	/	3.5µM*
Cc1ccc2c(c1)C(C)(C)C1(/C=C/c3ccc(Cl)cc3)NC(=O)CN21 (stereo unspecified)	/	/	/	-6	/	/
Cn1nc([N+](=O)[O-])c(C(C#N)c2ccccn2)c(Cl)c1=O (stereo unspecified)	1	-4%	-61%	-2	-3%	2.8µM*
COc1ccc2c(c1)sc1nc(-c3ccccc3)cn12	-60*	-7%	-28%	1	6%	0%
CN(C)CCNC(C(=O)Nc1cccc(S(=O)(=O)N2CCOCC2)c1)c1ccccc1 (stereo unspecified)	3	8%	-12%	-13	/	30%
CCN1C(C(=O)c2ccccc2)=C(OC(=O)COc2ccccc2)c2ccccc2S1(=O)=O	1	-7%	/	-2	/	28µM*
COc1cc(CNC2CCCC2)cc(Cl)c1OCc1ccccc1Cl	3	-5%	-67%	5	5%	89µM*
CC(=O)c1ccc(N2CCN(C(=O)c3ccc(Cn4cncn4)cc3)CC2)cc1	/	/	/	-7	/	/
COc1ccc(NC(=O)c2cccc3c2C(=O)N(C2CCCCC2)C3)cc1	-7	6%	-37%	-1	5%	21%
O=C(Nc1nc(-c2ccco2)c(-c2ccco2)s1)C1CCC1	-7	4%	-13%	1	0%	?
CCCN1CCC(NC(=O)c2csc(C)c2CC)CC1	/	/	/	-3	/	/
O=C(/C=C/c1cccc(Cl)c1)c1ccc(O)cc1	/	/	/	5	/	/
CCOc1ccccc1NC(=O)c1nc(S(=O)(=O)Cc2ccccc2)ncc1Cl	6	-4%	-58%	-5	-1%	7.9µM*
CCC(C)NC(=O)c1c(F)c(F)c(F)c(F)c1F (stereo unspecified)	-63*	11%[57.1 µM]	-5%	-10	-5%	11%[57.1 µM]
COc1cc(C(Nc2ccccn2)c2ccc3ccc(C)nc3c2O)cc(OC)c1O (stereo unspecified)	6	-6%	-50%	23	-2%	1.3µM*
COc1ccc(N(C)C(=O)Nc2ccc3nsnc3c2)cc1	1	0%	?	30	-2%	23%
CC(C)C(NC(=O)c1nn(C)c(=O)c2ccccc12)c1ccc2c(c1)OCCCO2 (stereo unspecified)	/	/	/	-1	/	/
Cc1ccccc1C(=O)NC(=S)Nc1ccccc1C(=O)O	0	1%[57.1 µM]	3%	-6	6%	2%[57.1 µM]
CNc1oc(-c2cccs2)nc1S(=O)(=O)c1ccccc1	-3	-5%[57.1 µM]	8%	-5	-1%	33%[57.1 µM]
COc1cccc(CN2CCc3ccccc3C2)c1OC	/	/	/	5	/	/
CCSc1nc2n(n1)C(c1cccs1)C1=C(CCCC1=O)N2 (stereo unspecified)	/	/	/	7	/	/
CCN1CCN(c2ccc(NC(=O)c3cccc(S(=O)(=O)NCc4cccs4)c3)cc2)CC1	/	/	/	9	/	/
Cc1cc(=O)oc2c(CN3CCOCC3)c(O)ccc12	-1	i	-13%	3	/	56µM*
Cc1ccc(NC(=O)c2ccccc2SCC(=O)NC2CC2)c(Cl)c1	/	/	/	-2	/	/
CC(C)c1ccc(NCCC(=O)c2ccc(Br)cc2)cc1	2	-7%	19%	-6	-1%	56µM*
CCOc1ccc(N2C(=O)CC(NCc3ccc(S(N)(=O)=O)cc3)C2=O)cc1 (stereo unspecified)	-2	-5%	?	-7	/	-8%
COc1ccc(C2C(CC(=O)O)=C(O)C(=O)N2c2ccccc2)cc1 (stereo unspecified)	0	3%	-32%	-1	-2%	32µM*
CCOC(=O)C=C(C(=O)OCC)C(=O)OCC	-1	9%	-20%	0	1%	3.5µM*
